Reference: the supplement of paper PMC3334620
Whole data set: some 33,000 sequences, median “E-score (-0.5 to 0.5)” near -0.054, cut for the highest 2% near 0.35. This excerpt belongs to a sample that is enriched for the highest values.

Each sequence was assayed against T1, Stb5 (UniProt P38699) (assay: PBM E-score (8-mer binding enrichment) (E-score (-0.5 to 0.5)); higher = stronger / more preferred TF binding). Settings: protein concentration: 200 nM; construct: GST-full length.
T1 sequence: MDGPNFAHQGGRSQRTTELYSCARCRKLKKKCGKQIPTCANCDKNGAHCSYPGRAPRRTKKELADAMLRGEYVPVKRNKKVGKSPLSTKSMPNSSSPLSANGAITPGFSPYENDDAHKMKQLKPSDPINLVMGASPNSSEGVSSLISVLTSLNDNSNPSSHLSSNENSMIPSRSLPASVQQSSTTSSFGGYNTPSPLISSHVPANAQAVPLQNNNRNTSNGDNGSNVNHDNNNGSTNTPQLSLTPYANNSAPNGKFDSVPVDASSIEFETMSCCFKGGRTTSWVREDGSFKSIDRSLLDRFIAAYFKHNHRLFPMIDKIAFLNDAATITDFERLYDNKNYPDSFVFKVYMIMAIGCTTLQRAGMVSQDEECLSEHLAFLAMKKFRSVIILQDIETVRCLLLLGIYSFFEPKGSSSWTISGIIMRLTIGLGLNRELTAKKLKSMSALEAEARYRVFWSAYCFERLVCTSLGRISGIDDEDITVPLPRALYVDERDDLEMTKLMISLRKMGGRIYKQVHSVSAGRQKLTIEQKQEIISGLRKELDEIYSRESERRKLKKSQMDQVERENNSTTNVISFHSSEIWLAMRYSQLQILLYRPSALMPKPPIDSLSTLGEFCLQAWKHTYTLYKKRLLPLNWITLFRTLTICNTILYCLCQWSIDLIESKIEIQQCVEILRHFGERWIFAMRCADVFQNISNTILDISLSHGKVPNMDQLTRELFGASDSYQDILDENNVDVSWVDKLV
Summary of the method: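 GST-tagged yeast TFs (full-length or DNA-binding domain) were made by PURExpress in vitro transcription/translation and applied at about 100-200 nM to universal all-10-mer Agilent arrays. The arrays were made double-stranded by primer extension, on fresh or once-stripped slides. Bound protein was detected with fluorescent anti-GST, and scans were normalised with masliner. Each ungapped eight-base word, pooled with its reverse complement, received an E-score (modified Wilcoxon-Mann-Whitney statistic) from the Universal PBM Analysis Suite.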

Sequence | PBM E-score
AACGCCAT | -0.106
ACCGACGG | 0.42
ATAGCCGC | 0.312
CGCAGTTC | 0.00085
GGGGGTCA | -0.125
AAACCCCC | 0.263
ACGCCGCC | 0.41
CCCCGTGA | 0.146
ACGGCGTC | 0.392
CTGTCCGA | 0.201
AAGCACCT | -0.21
GCGACTCA | -0.156
GCACCCGA | 0.0572
CCAATTCA | -0.261
GAGACCGC | 0.311
CCTCCAAC | -0.199
CGCTCTAC | -0.0196
CACTCCGG | 0.219
GCCGCTAC | 0.39
AACCGCCA | 0.167
AAACCCGT | 0.318
CTAAGGCC | 0.262

Sequence | PBM E-score
GGCGGACA | 0.357
CCTTGGCA | -0.227
CGGAGACG | 0.166
AGGAGACA | -0.131
AGACTTAC | -0.161
GGTATGTA | 0.18
GGGACTCA | -0.0395
AGGGAGCG | -0.0929
ACGGAGAT | 0.403
AGCCTGCC | -0.229
GAGTAGCC | -0.178
ACCGAACG | 0.308
CGGCGCTA | 0.447
AGCAGTTA | -0.194
CGCGGTAC | 0.34
ACCGGGCC | 0.306
ACCACCCT | -0.168
ACCAAGCA | -0.0711
ACGACGGA | 0.227
ATCGGCAG | 0.219
GGCTATTA | -0.0171
ATCGGCGG | 0.363

Sequence | PBM E-score
AACCGCGC | 0.273
ACCCTCCG | 0.134
ACCCCGCT | 0.437
CAATCCCG | 0.281
GGGAGTCA | -0.163
ATCGGATA | 0.19
AACGCCAC | -0.0588
AGGGATTA | 0.0519
GACCCCCC | -0.259
AAGCGCCA | -0.0397
GCCGCGGC | 0.331
AGCCCCGA | 0.397
ACCACTGA | -0.202
ATTGTCCA | -0.191
TCGGAAGA | 0.142
CGCAAAGA | 0.016
ACGGATAG | -0.0573
CATATCAC | 0.0389
ACACCGGA | 0.402
AAGTGCGA | 0.187
AACGGGTG | 0.155
CGGCAGTC | 0.11

Sequence | PBM E-score
AAACCAGG | -0.00613
CCTGAGCG | -0.0867
GGCCGGCC | 0.15
CGGGTTTA | 0.467
AGGCGGGG | 0.38
AGAAAGAC | -0.0525
CAGACCGC | 0.272
ATGTCCCG | 0.219
CTCCACAG | -0.313
GAGAGTGA | -0.349
CGTTCCGC | 0.226
CCGCCGTA | 0.381
CGCGGACC | 0.319
ATTTCACA | -0.157
ACACCGGG | 0.417
CCCCGATC | 0.374
AGCTAGGG | -0.0617
ACGGGCAC | 0.105
CGGGTTAA | 0.221
AATCGGAG | 0.263
ATGAAACG | 0.067
CACATCCG | 0.0898

Sequence | PBM E-score
AGCGGTGG | 0.346
CGAAAGAA | 0.0281
CGGGGTCA | 0.441
ATTACCGG | 0.371
ACCCCGAA | 0.37
AAATGTTC | -0.138
CAACAATG | -0.0552
CACGGTGC | 0.306
ACGCTACG | -0.187
AACGGACC | 0.38
AATCTCCT | -0.0106
CACGACGG | 0.168
CCCAAGGA | -0.0196
CACTACCC | -0.179
TCCGCGGA | 0.144
GATCGGAC | 0.415
CTTGTCTA | -0.11
ACGGACAG | 0.00554
ACGTCCGC | 0.367
AACGGAGC | 0.242
ACGATATG | -0.0261
AGGCCGAT | 0.295
